system: Plasmodium falciparum; experiment: GSK_TCMDC: Inhibition of Plasmodium falciparum 3D7 in whole red blood cells, using parasite LDH activity as an index of growth. Test compounds present at 2uM; assay type: functional

SMILES	Inhibition
COc1cc2ncnc(Nc3ccc(OCc4ccccc4)c(OCc4ccccc4)c3)c2cc1OC.Cl	100%
CC(CCCCCC(=O)Nc1ccc(CC(C)NCCc2cccc(Cl)c2)cc1)NCCc1cccc(Cl)c1 (stereo unspecified)	91%
CCOc1ccc2c(=NN=Cc3ccccc3OC)cc(C)[nH]c2c1	99%
CC(C)COc1ccc(Cl)cc1Cc1ccc(-c2nc3cnc4ccccc4c3[nH]2)o1	87%
Clc1ccc(CNc2ccnc(NCc3cccnc3N3CCCC3)n2)c(Cl)c1	85%
Cc1ccc(S(=O)(=O)NC2=NC(=N)N(OCc3ccc(Cl)c(Cl)c3)C(C)(C)N2)cc1	88%
Cc1cccc2nc(-c3ccc(-c4cccc(NC(=O)c5cncn5C)c4)cc3)[nH]c12	100%
COc1cc(-c2nc(-c3ccc([N+](=O)[O-])cc3)c(-c3ccccc3)[nH]2)cc(OC)c1O	98%
COc1ccc(-c2csc(C(=O)NC3CCC(N4CCC(c5ccccc5C)CC4)CC3)c2)cc1 (stereo unspecified)	100%
COc1cc(OC)c2c(C)cc(NCCCN3CCOCC3)nc2c1	99%
NC1CCN(CCNCc2cccc(-c3ccc(-c4nc5cc(F)ccc5[nH]4)cc3)c2)C1.O=C(O)C(F)(F)F (stereo unspecified)	99%
NCC1CCCN1Cc1ccc(-c2ccc(-c3nc4cc(C(F)(F)F)ccc4[nH]3)s2)cc1.O=C(O)C(F)(F)F (stereo unspecified)	100%
CC(C)N1CCC(N(Cc2ccc(-c3ccc(Cl)cc3)cc2)C(=O)Cn2c(CCc3cccc(F)c3F)cc(=O)c3ccccc32)CC1.O=C(O)C(O)C(O)C(=O)O	96%
CN(C)Cc1cccc(-c2ccc(NC(=O)c3ccc4c(=O)n(CCN5CCCCC5)cnc4c3)cc2)c1	100%
COc1ccc(-c2cc(C(=O)N[C@@H](Cc3ccccc3)C(=O)NCCN3CCCCC3)ccc2O)cc1	96%
CN1CCN(Cc2ccc(OCc3cccc(COc4ccc(CN5CCN(C)CC5)cc4I)c3)c(I)c2)CC1.Cl	92%
O=C(Nc1ccccc1Cc1ccccc1)c1ccccc1[N+](=O)[O-]	98%
CC(Cc1ccc(CNC(=O)c2ccc(CC(C)NCCc3cccc(Cl)c3)cc2)cc1)NCCc1cccc(Cl)c1 (stereo unspecified)	99%

SMILES	Inhibition
Cc1ccc(N2C(N)=NC(N)=NC2(C)C)cc1.Cl	96%
Cc1ccc(NC(=O)c2nc(N3CCN(c4ccncc4)CC3)ccc2Cl)cc1F.O=C(O)C(F)(F)F	100%
Cc1nc(-c2ccc(-c3ccc(C(=O)Nc4ccc(Cl)c(N5CCN(C)CC5)c4)cc3)c(C)c2)no1	100%
CN(Cc1cc(C(F)(F)F)cc(C(F)(F)F)c1)C(=O)C1CNCC1c1ccc(F)cc1.Cl (stereo unspecified)	92%
CC(CNc1nc(NCC(c2ccccc2)c2ccccc2)c2nc[nH]c2n1)c1ccccc1 (stereo unspecified)	93%
COc1cc(OC)c(NC(=O)C2c3ccccc3C(=O)N(C)C2c2cccs2)cc1Cl (stereo unspecified)	99%
CN(C)Cc1ccc(-c2cc3ncnc(Nc4ccc(OCc5cccc(F)c5)c(Cl)c4)c3s2)[nH]1	99%
CC(=O)N1N=C(c2cccs2)Sc2c1nc(-c1ccc(Cl)cc1)n2C(C)=O	99%
O=CO.Oc1ccccc1CNCc1ccc(-c2cnc(N3CCCC(c4ccccc4)C3)nc2)cc1 (stereo unspecified)	99%
CN(CCN(C)CC(O)c1ccc(Cl)c(Cl)c1)CC(O)c1ccc(Cl)c(Cl)c1.Cl (stereo unspecified)	91%
O=C(/C=C/c1ccc(Cl)c(Cl)c1)NCCCCCN1CCCN(C(=O)Nc2cccc(C(F)(F)F)c2)CC1	96%
CN1CCC(NCc2ccc(-c3ccc(C(F)(F)F)cc3)cc2)CC1	99%
Cc1[nH]c(/C=C2\C(=O)Nc3ccc(S(=O)(=O)Cc4c(Cl)cccc4Cl)cc32)c(C)c1C(=O)N1CCC[C@@H]1CN1CCCC1 [PHA-665752]	85%
Nc1nccc2ccc(-c3ccc(NC(=O)Nc4cc(C(F)(F)F)ccc4F)cc3)cc12.O=C(O)C(F)(F)F	100%
COc1cccc(-c2cnc(-c3ccncc3)nc2C2CCN(Cc3ccc(NC(C)=O)cc3)CC2)c1	89%
Clc1ccc2c(NCc3ccccc3)ccnc2c1	100%
CC(C)(C)c1cc(C(=O)N2CCN(c3ncccc3C(F)(F)F)CC2)n(Cc2ccccc2)n1	100%
O=C(NC1CCN(CCC[C@]2(c3ccc(Cl)c(Cl)c3)CCCN(C(=O)c3ccccc3)C2)CC1)c1ccc(Cl)cc1	95%

From ChEMBL document CHEMBL1157539, “Thousands of chemical starting points for antimalarial lead identification” (Nature, 2010)
